Experiment [1] addresses Tyrosine-protein kinase SYK (Homo sapiens) (UniProt P43405). As to conditions: at 10 µM.
Experiment [2] addresses T1, Mitogen-activated protein kinase kinase kinase 7 (Homo sapiens) (UniProt O43318).
T1 sequence (whole entry): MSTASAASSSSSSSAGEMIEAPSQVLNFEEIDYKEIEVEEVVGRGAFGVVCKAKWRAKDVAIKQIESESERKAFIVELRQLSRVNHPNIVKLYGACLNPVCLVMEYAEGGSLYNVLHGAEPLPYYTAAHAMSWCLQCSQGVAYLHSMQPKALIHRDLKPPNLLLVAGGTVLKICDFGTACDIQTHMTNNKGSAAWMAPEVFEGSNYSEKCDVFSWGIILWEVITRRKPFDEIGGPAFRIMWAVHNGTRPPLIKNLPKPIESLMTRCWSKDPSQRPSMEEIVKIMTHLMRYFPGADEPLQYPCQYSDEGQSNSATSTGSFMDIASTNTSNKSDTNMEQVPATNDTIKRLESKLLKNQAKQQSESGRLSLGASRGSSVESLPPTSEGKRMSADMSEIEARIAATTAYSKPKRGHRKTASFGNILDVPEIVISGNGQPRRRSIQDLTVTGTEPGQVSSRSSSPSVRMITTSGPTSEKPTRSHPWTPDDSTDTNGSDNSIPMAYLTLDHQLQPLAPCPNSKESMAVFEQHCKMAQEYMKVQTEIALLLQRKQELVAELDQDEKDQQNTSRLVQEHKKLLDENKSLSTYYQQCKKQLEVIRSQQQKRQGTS
The conditions noted are these: at 1 µM.

The target of experiment [3] is T1, Mitogen-activated protein kinase kinase kinase 7 (Homo sapiens). The conditions noted are these: at 10 µM.
Experiment [4] deals with T2, Serine/threonine-protein kinase TAO1 (Homo sapiens) (UniProt Q7L7X3).
T2 sequence (whole entry): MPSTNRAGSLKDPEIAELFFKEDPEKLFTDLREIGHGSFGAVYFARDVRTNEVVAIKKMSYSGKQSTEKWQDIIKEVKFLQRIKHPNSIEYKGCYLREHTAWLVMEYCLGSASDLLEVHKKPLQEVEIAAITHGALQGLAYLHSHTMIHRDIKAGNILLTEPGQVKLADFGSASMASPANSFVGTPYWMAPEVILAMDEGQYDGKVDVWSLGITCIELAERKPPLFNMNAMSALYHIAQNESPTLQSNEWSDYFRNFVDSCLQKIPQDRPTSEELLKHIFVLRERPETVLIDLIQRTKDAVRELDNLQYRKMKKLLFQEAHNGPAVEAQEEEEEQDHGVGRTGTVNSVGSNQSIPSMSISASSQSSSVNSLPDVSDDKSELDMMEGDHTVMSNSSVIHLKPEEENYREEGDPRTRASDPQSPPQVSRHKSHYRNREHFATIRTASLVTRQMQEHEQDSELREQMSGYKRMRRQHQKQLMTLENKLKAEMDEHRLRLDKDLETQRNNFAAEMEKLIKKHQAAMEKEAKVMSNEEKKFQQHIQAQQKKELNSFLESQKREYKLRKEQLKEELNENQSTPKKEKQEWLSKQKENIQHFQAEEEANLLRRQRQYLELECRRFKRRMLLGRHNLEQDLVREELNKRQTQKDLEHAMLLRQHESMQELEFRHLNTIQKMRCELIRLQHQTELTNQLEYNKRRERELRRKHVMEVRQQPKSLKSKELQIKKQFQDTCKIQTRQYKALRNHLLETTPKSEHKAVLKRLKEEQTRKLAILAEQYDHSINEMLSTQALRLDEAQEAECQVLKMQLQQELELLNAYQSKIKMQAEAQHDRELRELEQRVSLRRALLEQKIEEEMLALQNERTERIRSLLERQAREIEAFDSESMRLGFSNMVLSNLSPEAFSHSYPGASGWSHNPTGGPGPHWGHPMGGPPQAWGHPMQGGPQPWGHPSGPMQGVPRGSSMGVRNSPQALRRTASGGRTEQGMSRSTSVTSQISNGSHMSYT
As to conditions: at 1 µM.

In experiment [5] the target is T2, Serine/threonine-protein kinase TAO1 (Homo sapiens). The conditions noted are these: at 10 µM.
For experiment [6], the target named is T3, Serine/threonine-protein kinase TAO2 (Homo sapiens) (UniProt Q9UL54).
T3 sequence (whole entry): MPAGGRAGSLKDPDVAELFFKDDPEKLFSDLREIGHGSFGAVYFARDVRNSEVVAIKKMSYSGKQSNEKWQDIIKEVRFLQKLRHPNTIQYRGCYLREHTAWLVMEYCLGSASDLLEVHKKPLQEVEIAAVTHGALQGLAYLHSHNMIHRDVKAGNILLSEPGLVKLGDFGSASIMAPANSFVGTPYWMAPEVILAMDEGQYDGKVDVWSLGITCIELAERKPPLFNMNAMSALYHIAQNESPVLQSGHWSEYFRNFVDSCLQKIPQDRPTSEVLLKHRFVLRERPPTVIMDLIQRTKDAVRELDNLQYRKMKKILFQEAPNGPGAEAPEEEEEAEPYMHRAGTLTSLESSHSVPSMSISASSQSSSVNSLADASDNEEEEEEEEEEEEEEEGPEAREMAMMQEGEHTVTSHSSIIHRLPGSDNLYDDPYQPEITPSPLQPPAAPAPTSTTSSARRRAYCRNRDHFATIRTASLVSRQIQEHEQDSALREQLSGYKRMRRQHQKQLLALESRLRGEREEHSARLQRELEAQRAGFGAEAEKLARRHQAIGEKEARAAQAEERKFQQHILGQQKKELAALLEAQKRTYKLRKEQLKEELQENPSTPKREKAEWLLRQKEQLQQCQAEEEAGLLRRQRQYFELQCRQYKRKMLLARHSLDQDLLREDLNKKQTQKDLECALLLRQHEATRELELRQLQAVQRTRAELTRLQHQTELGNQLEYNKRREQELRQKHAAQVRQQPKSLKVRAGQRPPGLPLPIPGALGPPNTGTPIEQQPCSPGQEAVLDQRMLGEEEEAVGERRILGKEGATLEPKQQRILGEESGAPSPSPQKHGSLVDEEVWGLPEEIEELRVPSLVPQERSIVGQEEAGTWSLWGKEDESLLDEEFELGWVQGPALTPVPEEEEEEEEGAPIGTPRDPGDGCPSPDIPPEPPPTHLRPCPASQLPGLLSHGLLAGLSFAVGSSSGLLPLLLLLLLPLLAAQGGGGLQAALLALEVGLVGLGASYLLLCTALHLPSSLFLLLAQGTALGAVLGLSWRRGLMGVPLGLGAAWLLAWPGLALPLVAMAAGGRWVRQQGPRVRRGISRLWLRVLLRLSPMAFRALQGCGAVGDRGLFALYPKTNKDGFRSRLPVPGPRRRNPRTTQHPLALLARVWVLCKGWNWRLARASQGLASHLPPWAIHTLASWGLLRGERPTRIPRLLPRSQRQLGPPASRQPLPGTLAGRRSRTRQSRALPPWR
The conditions noted are these: at 1 µM.

Experiment [7] deals with T3, Serine/threonine-protein kinase TAO2 (Homo sapiens). As to conditions: at 10 µM.
Experiment [8] deals with T4, Serine/threonine-protein kinase TAO3 (Homo sapiens) (UniProt Q9H2K8).
T4 sequence (whole entry): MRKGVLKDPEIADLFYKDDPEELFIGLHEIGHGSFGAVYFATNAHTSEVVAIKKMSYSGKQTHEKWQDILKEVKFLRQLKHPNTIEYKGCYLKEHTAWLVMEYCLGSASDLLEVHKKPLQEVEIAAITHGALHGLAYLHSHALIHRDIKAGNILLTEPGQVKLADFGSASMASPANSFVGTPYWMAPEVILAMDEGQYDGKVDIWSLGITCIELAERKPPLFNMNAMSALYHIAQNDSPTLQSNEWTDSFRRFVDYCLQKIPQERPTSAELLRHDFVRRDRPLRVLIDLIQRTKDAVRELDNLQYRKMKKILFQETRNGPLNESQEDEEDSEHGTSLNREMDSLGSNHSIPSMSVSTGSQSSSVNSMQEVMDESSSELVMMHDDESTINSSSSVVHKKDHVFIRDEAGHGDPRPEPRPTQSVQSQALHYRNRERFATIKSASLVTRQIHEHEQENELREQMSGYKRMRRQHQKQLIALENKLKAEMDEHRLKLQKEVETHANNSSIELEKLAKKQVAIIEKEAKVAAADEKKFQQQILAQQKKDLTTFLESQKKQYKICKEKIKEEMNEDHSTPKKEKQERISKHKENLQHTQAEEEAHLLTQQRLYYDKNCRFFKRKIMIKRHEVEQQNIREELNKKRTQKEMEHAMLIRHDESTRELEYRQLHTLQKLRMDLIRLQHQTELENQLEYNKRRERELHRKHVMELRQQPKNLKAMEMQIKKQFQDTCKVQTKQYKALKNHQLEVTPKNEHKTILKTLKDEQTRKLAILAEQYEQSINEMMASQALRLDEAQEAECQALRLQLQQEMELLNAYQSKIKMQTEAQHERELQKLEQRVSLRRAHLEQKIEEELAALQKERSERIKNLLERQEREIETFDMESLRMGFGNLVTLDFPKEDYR
The conditions noted are these: at 1 µM.

Experiment [9] concerns the target T4, Serine/threonine-protein kinase TAO3 (Homo sapiens). As to conditions: at 10 µM.
Experiment [10] concerns the target T5, Serine/threonine-protein kinase TBK1 (Homo sapiens) (UniProt Q9UHD2).
T5 sequence (whole entry): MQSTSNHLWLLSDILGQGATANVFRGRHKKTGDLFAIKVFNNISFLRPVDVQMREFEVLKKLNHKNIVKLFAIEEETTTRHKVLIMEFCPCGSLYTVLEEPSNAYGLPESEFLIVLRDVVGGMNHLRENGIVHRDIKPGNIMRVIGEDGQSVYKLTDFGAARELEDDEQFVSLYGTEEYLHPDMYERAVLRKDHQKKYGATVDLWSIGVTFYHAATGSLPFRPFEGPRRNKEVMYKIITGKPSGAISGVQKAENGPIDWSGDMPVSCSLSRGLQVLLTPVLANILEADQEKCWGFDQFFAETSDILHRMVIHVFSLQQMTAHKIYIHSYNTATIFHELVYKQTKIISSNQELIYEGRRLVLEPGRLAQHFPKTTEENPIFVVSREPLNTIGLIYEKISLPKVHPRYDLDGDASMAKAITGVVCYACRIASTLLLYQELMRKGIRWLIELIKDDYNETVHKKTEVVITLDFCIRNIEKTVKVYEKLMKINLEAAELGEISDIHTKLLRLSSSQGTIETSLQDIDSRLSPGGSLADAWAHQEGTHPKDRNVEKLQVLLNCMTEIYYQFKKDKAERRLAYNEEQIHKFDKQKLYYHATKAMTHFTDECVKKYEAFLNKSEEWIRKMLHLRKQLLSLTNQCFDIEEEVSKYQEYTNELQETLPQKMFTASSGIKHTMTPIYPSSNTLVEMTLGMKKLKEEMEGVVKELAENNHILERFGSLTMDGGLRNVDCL
The conditions noted are these: at 1 µM.

Consider 1 compound from ChEMBL document CHEMBL2218924, “A broad activity screen in support of a chemogenomic map for kinase signalling research and drug discovery” (Biochem J, 2013).

SMILES strings stand for the structures.

Take `COc1ccc(S(=O)(=O)N(CCO)c2ccccc2CN(C)C/C=C/c2ccc(Cl)cc2)cc1`: the residual activity in [1] was 69%; in experiment [2], 93%; in [3], 82%; in experiment [4], 97%; in [5], 83%; in experiment [6], 105%. The residual activity is 88% in experiment [7], 86% in experiment [8], 84% in experiment [9] and 73% in [10].
